In PubChem BioAssay (NCI):
About 83,000 compounds went through this panel and 20% of them were active in at least one assay; those are over-represented in the sample as a whole.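 Results are percent growth after 48 hours of single-concentration exposure. 100 means growth as in untreated cells, lower positive values show inhibition; negative values down to -100 show cell death.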 Unmarked numbers belong to inactive results. The source made the active and inactive calls. How the source made its calls: active means growth percent below 10; inactive means the rest.

How the values were obtained:
Experiment in all cases: NCI-60 one-dose screen, 48 h (100 = growth as untreated, 0 = no growth, -100 = all killed)
Details in all cases: 10 µM unless noted
SR leukemia = test system: SR leukemia
RPMI-8226 leukemia = test system: RPMI-8226 leukemia
OVCAR-8 ovarian = test system: OVCAR-8 ovarian
OVCAR-5 ovarian = test system: OVCAR-5 ovarian
OVCAR-4 ovarian = test system: OVCAR-4 ovarian
SK-OV-3 ovarian = test system: SK-OV-3 ovarian
IGROV1 ovarian = test system: IGROV1 ovarian
OVCAR-3 ovarian = test system: OVCAR-3 ovarian
HS 578T breast = test system: HS 578T breast
NCI/ADR-RES ovarian = test system: NCI/ADR-RES ovarian
T-47D breast = test system: T-47D breast
BT-549 breast = test system: BT-549 breast
MDA-MB-435 melanoma = test system: MDA-MB-435 melanoma
SW-620 colon = test system: SW-620 colon
MCF7 breast = test system: MCF7 breast
HCT-116 colon = test system: HCT-116 colon
HCC-2998 colon = test system: HCC-2998 colon
KM12 colon = test system: KM12 colon

SMILES | growth (SR leukemia) | growth (RPMI-8226 leukemia) | growth (OVCAR-8 ovarian) | growth (OVCAR-5 ovarian) | growth (OVCAR-4 ovarian) | growth (SK-OV-3 ovarian) | growth (IGROV1 ovarian) | growth (OVCAR-3 ovarian) | growth (HS 578T breast) | growth (NCI/ADR-RES ovarian) | growth (T-47D breast) | growth (BT-549 breast) | growth (MDA-MB-435 melanoma) | growth (SW-620 colon) | growth (MCF7 breast) | growth (HCT-116 colon) | growth (HCC-2998 colon) | growth (KM12 colon)
COc1ccc(-c2cc(-c3cn(-c4cccc(Cl)c4)nc3-c3ccc(OC)cc3)[nH]c(=S)n2)cc1 | 75.3% | 50.1% | 84% | 97% | 75.8% | 90.1% | 59.4% | 108% | 88.7% | 99.6% | 72.1% | 103% | 63.5% | 66.6% | 86.1% | 69.7% | 55.2% | 86.7%
CCSc1cnnc2ccccc12 | 94.2% | 111% | 104% | 103% | 103% | 109% | 128% | 121% | 117% | 104% | 107% | 116% | 105% | 113% | 108% | 106% | 101% | 113%
COc1ccccc1CNCCCN1C(=O)c2ccc3c4c(ccc(c24)C1=O)C(=O)N(CCCOCCCCOCCCN)C3=O | 7.67% (active) | -5.62% (active) | -14.6% (active) | -55.9% (active) | -97.1% (active) | 25.3% | -51.8% (active) | -95% (active) | 19.1% | -8.07% (active) | -56.8% (active) | 27.4% | -84.6% (active) | -60.6% (active) | -69.6% (active) | -68.7% (active) | -53.5% (active) | -59% (active)
CC(=O)Oc1c(Cl)c(Cl)c(Cl)c(Cl)c1Cl | 106% | 73.4% | 92.6% | 100% | 90.3% | 91.4% | 92% | 107% | 106% | 93.4% | 89.2% | 95.4% | 102% | 102% | 93.8% | 99.4% | 94.9% | 103%
CC1CCN(CCCCCOc2ccc3oc4ccc(Cl)cc4c(=O)c3c2)CC1 | 14.9% | 35.4% | 59.7% | 72.9% | 77.3% | 84.3% | 70.4% | 74.6% | 86.5% | 71.6% | 63.4% | 76.2% | 21.4% | 46.7% | 59.8% | 23.9% | 78.4% | 62.3%
CC(C)OC1OC(OC(C)C)C(OC(C)C)OC1OC(C)C (stereo unspecified) | 100% | 94.5% | 94.4% | 102% | 88.9% | 113% | 93.9% | 99.5% | 101% | 105% | 115% | 102% | 110% | 96.2% | 103% | 88.5% | 121% | 95.2%
O=C1SCN(Cc2ccccc2)CN1Cc1ccccc1 | 8.82% (active) | 43.7% | 90.7% | 105% | 109% | 107% | 97.2% | 105% | 95.5% | 100% | 52.2% | 131% | 73.3% | 34.3% | 22.1% | 70.5% | 115% | 32.4%
CS(=O)(=O)c1ccc(Cl)c([N+](=O)[O-])c1 | 18.6% | 70.3% | 107% | 108% | 111% | 104% | 38.5% | 9.6% (active) | 73.3% | 101% | 104% | 111% | 99.1% | 67.9% | 107% | 105% | 109% | 75.3%
CS(=O)(=O)c1ccc(C(=O)N/N=C/c2cccc3ccccc23)cc1 | 32.5% | 87.7% | 83.9% | 109% | 113% | 78.1% | 63.3% | 67.8% | 85.1% | 73.5% | 85.3% | 87.6% | 17.1% | 63.2% | 44.9% | 61.8% | 84.5% | 50.8%
O=S(=O)(Nc1ccc2ccccc2c1)N1CCCCC1 | 38.1% | 82.4% | 68.2% | 79.1% | 85.1% | 52% | 36.3% | 53.2% | 47.5% | 6.41% (active) | 50.3% | 47.3% | -0.27% (active) | 41% | 49% | 55% | 45.3% | 39.7%
C=C(C)[C@@H]1CC[C@]2(C(=O)O)CC[C@]3(C)[C@H](CC[C@@H]4[C@@]5(C)C[C@@H](CC#Cc6ccc(C(C)=O)s6)[C@H](O)C(C)(C)[C@@H]5CC[C@]43C)[C@@H]12 | 78.3% | 40% | 38.4% | 98% | 33.6% | 27.7% | 89.1% | 58.4% | 73.1% | 76.3% | 51.5% | 53.1% | 81.5% | 59.8% | 55% | 26% | 62.9% | 18.1%
COc1ccc(/C=N/NC(N)=S)c(OC)n1 | 88.3% | 94.8% | 97.7% | 109% | 93.9% | 114% | 100% | 111% | 103% | 109% | 80% | 102% | 101% | 108% | 93.6% | 99.2% | 115% | 102%
C=C1C(=O)O[C@H]2[C@H]1CC/C(COC(=O)NCc1cn(C)c3ccccc13)=C\CC[C@@]1(C)O[C@@H]21 | 6.96% (active) | -29.3% (active) | 4.58% (active) | 23% | 12% | 60.2% | 0.634% (active) | -80.8% (active) | 49.6% | 19% | -54.1% (active) | -54.3% (active) | -30.4% (active) | -48.4% (active) | 3.65% (active) | -97.2% (active) | 49.1% | 39.5%
CN(C)CCCn1c(=O)c2cc([N+](=O)[O-])ccc2c2cnc3[nH]ccc3c21 | -27.6% (active) | 45.4% | 35.1% | 73.1% | 61% | 63.8% | 54.9% | 68.2% | 75.3% | 51.7% | 86.5% | 68.7% | 67.7% | 33.1% | -12% (active) | 12.4% | 60% | 47.9%
Cc1cc(-c2ccccc2)on1 | 87.3% | 108% | 106% | 106% | 102% | 93.1% | 98.1% | 112% | 104% | 105% | 96% | 119% | 107% | 109% | 106% | 101% | 111% | 106%
COc1cnc2c(c1)C(=O)c1c-2n(CCCN2CCNCC2)c(=O)c2cc(Cl)ccc12 | -48.7% (active) | -64.9% (active) | -58.9% (active) | -96.1% (active) | 53.4% | 14.5% | 51.4% | -90.5% (active) | 66.3% | 48.1% | 58.8% | 45.7% | 0.312% (active) | -84.5% (active) | -74.9% (active) | -100% (active) | 54.4% | 11.8%
CCOC(=O)C1OC2(CCCC2)OC1C(=O)OCC (stereo unspecified) | 104% | 84.8% | 108% | 110% | 118% | 105% | 96.6% | 122% | 105% | 117% | 98.4% | 98.9% | 112% | 113% | 98.2% | 98% | 104% | 104%
